Reference: PubChem BioAssay (NCI)
About 79,000 compounds went through this panel and 15% of them were active in at least one assay; those are over-represented in the sample as a whole. The source made the active and inactive calls. Rule as the data show it: active = growth inhibition above about 70%; inactive = the rest.

Assays:
[1] = NCI Yeast Anticancer Drug Screen. Data for the rad50 strain (AID 155);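 also: 0% = growth of vehicle-only cultures of the same strain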; conditions: S. cerevisiae rad50 strain growth inhibition; at 50.0 µM; stronger effect = higher value
Outline: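 DNA repair mutant yeast, compound exposure, growth read-out; inhibition is taken relative to vehicle.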

[2] = NCI Yeast Anticancer Drug Screen. Data for the mec2-1 strain (AID 157); conditions: S. cerevisiae mec2-1 strain, at 50.0 µM, stronger effect = higher value
Outline: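 Mutant yeast (mec2-1) grown with compound; growth inhibition relative to vehicle control reported.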

[3] = NCI Yeast Anticancer Drug Screen. Data for the sgs1 mgt1 strain (AID 161);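 also: 0% = growth of cultures given vehicle only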; conditions: S. cerevisiae sgs1 mgt1 strain, at 50.0 µM, stronger effect = higher value
Outline: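 Percent growth inhibition was derived by comparing compound-exposed mutant yeast with vehicle-exposed cultures. The strain carries alterations in DNA damage repair.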

[4] = NCI Yeast Anticancer Drug Screen. Data for the cln2 rad14 strain (AID 165);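 also: 0% = growth equal to vehicle treated cultures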; conditions: S. cerevisiae cln2 rad14 strain, at 50.0 µM, stronger effect = higher value
Outline: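 Readout is yeast growth inhibition versus vehicle-treated controls, using a strain with cln2 and rad14 alterations exposed to compound.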

[5] = NCI Yeast Anticancer Drug Screen. Data for the bub3 strain (AID 167); conditions: S. cerevisiae bub3 mutant strain, at 50.0 µM, stronger effect = higher value
Outline: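 In this screen, a yeast mutant lacking normal mitotic checkpoint function is challenged with compound. Relative growth versus vehicle gives the inhibition value.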

[6] = NCI Yeast Anticancer Drug Screen. Data for the mlh1 rad18 strain (AID 175); conditions: S. cerevisiae mlh1 rad18 strain growth inhibition; at 50.0 µM; stronger effect = higher value
Outline: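 Genetically defined yeast (DNA repair-deficient) exposed to compounds; growth inhibition determined relative to vehicle.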

Measured: growth inhibition

O=C1C(=O)N(C23CC4CC(CC(C4)C2)C3)C(=S)N1c1ccccc1
inactive: [1] -9.7% | [2] -20.6% | [3] -44.2% | [4] -26% | [5] -24.7% | [6] -27.2%

Nc1ncnc(N)c1NC(=O)c1cccc(F)c1
inactive: [1] 0.15% | [2] -1.3% | [3] -3.7% | [4] -39.2% | [5] -8.35% | [6] 1.5%

CC(C)Oc1ccc(C(=O)O)cc1
inactive: [1] 23.6% | [2] 5.05% | [3] 4.75% | [4] -0.15% | [5] -19.1% | [6] 14.1%

CCCCC(CC)(SC(CC)C(N)=O)C(N)=O (configuration not stated)
inactive: [1] -2.2% | [2] -0.55% | [3] 16.9% | [4] 20.1% | [5] 5.75% | [6] -5%

CC(=O)OCC1OC(Oc2cccc(C=C(C(C)=O)C(C)=O)c2)C(OC(C)=O)C(OC(C)=O)C1OC(C)=O (configuration not stated)
inactive: [1] 9.25% | [2] 3.25% | [3] 6.65% | [4] 5.3% | [5] 0.65% | [6] 30.7%

N#CCCN(CCC#N)c1ccc(/C=C2\N=C(CN3C(=O)c4ccccc4C3=O)OC2=O)cc1
inactive: [1] -20.1% | [2] 4.25% | [3] 7.05% | [4] 11.3% | [5] 0.05% | [6] 7.55%

CC(C)(C)CP(=S)(CCP(CCP(=S)(CC(C)(C)C)CC(C)(C)C)CCP(=S)(CC(C)(C)C)CC(C)(C)C)CC(C)(C)C
inactive: [1] -0.75% | [2] -14.6% | [3] -18% | [4] 9.6% | [5] 0.65% | [6] -16.1%

CC1(C)CC([NH-])(C(=O)O)CC(C)(C)N1O.CC1(C)CC([NH-])(C(=O)O)CC(C)(C)N1O.[Cu+2]
inactive: [1] 27.6% | [2] -17.9% | [3] 16.5% | [4] -20.3% | [5] 0.7% | [6] 4.55%

Cc1cc2ccccc2c[n+]1C1CCc2ccccc2C1=O (configuration not stated)
inactive: [1] 7.1% | [2] 5.6% | [3] 30.6% | [4] 24% | [5] 3.4% | [6] 20.2%

NC(Cc1cc(I)c(Oc2ccc(O)c(I)c2)c(I)c1)C(=O)O (configuration not stated)
inactive: [1] -5.1% | [2] -1.35% | [3] -9.5% | [4] -27.5% | [5] -30.5% | [6] 33.4%

N#CC1=C(N)C(c2ccccc2)(c2ccccc2)CC1
inactive: [1] 30.4% | [2] 29.6% | [3] 8.15% | [4] -0.45% | [5] 0.4% | [6] 35.7%

CSc1ccc(NC(=O)c2cccc([N+](=O)[O-])c2C(=O)O)cc1
inactive: [1] 5.05% | [2] 8.25% | [3] 13.2% | [4] -6.35% | [5] 15.2% | [6] 1.6%

C[CH2][Ge]([CH2]C)[CH2]C.C[CH2][Ge]([Cl])[CH2]C
active: [1] 76.3% | [6] 74.5%
inactive: [2] 3.45% | [3] 52.9% | [4] -10.2% | [5] 41.8%

O=C1c2ccccc2-c2oc(=O)c3ccccc3c21
inactive: [1] -19.9% | [2] -1.5% | [3] -6.05% | [4] -17.2% | [5] 2.2% | [6] -15.9%

O=c1[nH]c(=O)n(C2OC(COP(=O)(O)OP(=O)(O)OC3OC(CO)C(O)C(O)C3O)C(O)C2O)cc1F (configuration not stated)
inactive: [1] 1.15% | [2] 3.65% | [3] 8.8% | [4] 18.9% | [5] -15.3% | [6] 9.85%

C#CC1(O)CCCCCCCCC2(CCCCCCCC1)OCCO2
inactive: [1] -10.7% | [2] -10.8% | [3] -18.2% | [4] 13.7% | [5] -5.85% | [6] 1.25%

CC(=O)OC1CCC2(C)C(CCC3C2CCC2(C)C3CC3OC(CCC(C)CO)C(C)C32)C1 (configuration not stated)
inactive: [1] 14.8% | [2] 8.55% | [3] -0.45% | [4] 19.6% | [5] -0.75% | [6] 10.1%

C=CCOC(C)OCC=C
inactive: [1] 17.9% | [2] 7.9% | [3] -1.35% | [4] -23.5% | [5] 13.3% | [6] -0.15%

c1ccc2c3c([nH]c2c1)CCCCCC3
inactive: [1] 19.2% | [2] 14.6% | [3] 15.1% | [4] 13.2% | [5] 21.8% | [6] 15.9%

CCSSC12CCCN1C(=O)C1CCCN1C2=O (configuration not stated)
inactive: [1] 49% | [2] 40.9% | [3] 9.4% | [4] -40% | [5] 20.6% | [6] 20.4%

CN(C)c1ccc(C(=O)C2N=NCC2c2ccccc2)cc1 (configuration not stated)
inactive: [1] 10.3% | [2] -1.3% | [3] 13% | [4] 7.3% | [5] 12.8% | [6] 17.2%

Cc1onc2c1c(=O)n(C)c(=O)n2C
inactive: [1] -6.25% | [2] -1.95% | [3] -3.55% | [4] -20.1% | [5] -7.45% | [6] -2.25%

CSc1cc2c(cc1N)C(=O)c1ccccc1-2
inactive: [1] 12.5% | [2] 2.45% | [3] 7.4% | [4] -24.1% | [5] -13.1% | [6] 12.9%

Cc1cc2oc(=O)cc(C(=O)O)c2c(=O)o1
inactive: [1] -15.8% | [2] -9.55% | [3] -13.2% | [4] -17.6% | [5] -8.85% | [6] -16.1%

CC(C)(C)c1ccc(C(=O)O)c(O)c1.CC(C)(C)c1ccc(C(=O)O)c(O)c1.[Cu]
inactive: [1] 24.6% | [2] 15.1% | [3] 43.4% | [4] 47.6% | [5] 2.75% | [6] 37.1%

COC1OC(COC(c2ccccc2)(c2ccccc2)c2ccccc2)C(OS(=O)(=O)c2ccc(C)cc2)C(OC(=O)c2ccccc2)C1OC(=O)c1ccccc1 (configuration not stated)
inactive: [1] 0.1% | [2] -6.7% | [3] -1.15% | [4] -7.35% | [5] 0.3% | [6] 27.9%

COc1cc2c(cc1OC)C(=O)C(C1=C(SC(=N)N)C(=O)c3cc(OC)c(OC)cc31)C2 (configuration not stated)
inactive: [1] -7.4% | [2] -21.9% | [3] -7.75% | [4] -0.65% | [5] 2.85% | [6] -2%

CCOC(=O)COc1ccc(Cl)cc1CCl
inactive: [1] 3.2% | [2] 6.4% | [3] -10.4% | [4] -10.9% | [5] 21.9% | [6] 1.65%

CCOc1cc2c(cc1Cc1ccc3c(c1)OCO3)OCO2
inactive: [1] -8.15% | [2] -11.8% | [3] -5.6% | [4] -12.1% | [5] 4.35% | [6] 1.3%

C/C=N\C(N)=S
inactive: [1] 1.45% | [2] -1.3% | [3] 4.8% | [4] 9.05% | [5] 9.8% | [6] 1%

CN(C)C(=O)NNC(=O)N(C)C
inactive: [1] 1.75% | [2] 20.5% | [3] 12.8% | [4] -22.5% | [5] 6.85% | [6] -0.7%

CNC1C(CO)OC(OC)C1O (configuration not stated)
inactive: [1] 10.8% | [2] 12% | [3] 7.1% | [4] 8% | [5] 1.2% | [6] -2.85%

CCN(c1ccccc1)c1ncnc2nc[nH]c12
inactive: [1] 6.75% | [2] 0.75% | [3] -1.75% | [4] -28.9% | [5] 19.9% | [6] -5.5%

CCc1c(O)nc(Nc2nc3ccccc3[nH]2)[nH]c1=O
inactive: [1] -34.4% | [2] -21.8% | [3] -21.4% | [4] -23.5% | [5] -33% | [6] -56.5%

CC(NC(=O)CNC(=O)CN)C(N)=O (configuration not stated)
inactive: [1] -23.9% | [2] -0.65% | [3] -17.1% | [4] 5.9% | [5] 8.25% | [6] -17.2%

CCCCCNC(=O)c1ccc(C)cc1
inactive: [1] 2.5% | [2] -4.15% | [3] 1.05% | [4] -12.6% | [5] -10.8% | [6] -70%

CCCCOC(=O)c1cccc(C(=O)OCCCC)n1
inactive: [1] -20.9% | [2] -18.9% | [3] -14.1% | [4] -5.6% | [5] -11.5% | [6] -22.8%
